In PubChem BioAssay AID1650 (Southern Research Specialized Biocontainment Screening …, 2009):
Measured potencies and affinities stand elsewhere. Activity calls are given as the source filed them. No rule for the calls is given here.

Assay: host cell cytotoxicity of antiviral hits, dose response, cytotoxicity control for West Nile virus antiviral project, secondary assay (AID 1650)
Details: Mammalian host cell viability, cytotoxicity counter-screen; series mostly up to 10 µM

SMILES | outcome
Cc1ccc2[nH]c(=O)c(CN(CCCN3CCOCC3)C(=O)Nc3ccc(Cl)cc3)cc2c1 | inactive
Cc1oc(-c2ccccc2Cl)[n+]([O-])c1C | inactive
COC(=O)c1ccc(C(=O)Nc2cc(Cl)ccc2Cl)cc1NC(=O)c1ccccc1C | inactive
O=C1OC(N2CCN(Cc3ccccc3)CC2)c2ccccc21 (stereo not given) | inactive
FC(F)(F)c1nnc(-c2ccccc2)nc1Sc1ccc(Cl)cc1 | inactive
Cc1ccc2nc(N(CCCN(C)C)C(=O)CCc3ccccc3)sc2c1 | inactive
O=C(Nc1ccc(-n2ccc(C(F)(F)F)n2)cc1)Nc1cccc(Cl)c1 | inactive
COc1ccccc1NS(=O)(=O)c1cccc(NC(=O)Nc2ccc(Cl)cc2)c1 | inactive
Cc1c(Cc2ccccc2)c(NCCN(C)C)n2c(nc3ccccc32)c1C#N | inactive
Cc1cc(C)c(CSc2ncc(-c3ccc([N+](=O)[O-])cc3)[nH]2)c(C)c1 | inactive
Cc1ccc(Nc2nc(N)c([N+](=O)[O-])c(N3CCCC(C)C3)n2)cc1C (stereo not given) | inactive
O=C(CCN1C(=O)/C(=C/c2ccc(F)cc2)SC1=S)NCCc1ccc(O)cc1 | inactive
O=C(NC1CCCC1)C(c1ccncc1)N(Cc1ccccc1)C(=O)c1ccc(-c2ccccc2)[nH]1 (stereo not given) | inactive
CC(C)n1cc(/C=C2/SC(=O)N(CC(=O)Nc3ccc4c(c3)OCO4)C2=O)c2ccccc21 | inactive
O=C(CSc1nc2ccccc2c(=O)n1-c1ccc(F)cc1)Nc1ccc2c(c1)CCC2 | inactive
CCCc1nc2c(c(=O)c3ccccc3n2C)c(=O)n1C1CCCCCC1 | inactive
Cc1cccc(CN2CCC(CNC(=O)CSc3cc(=O)n(C)c4cc(Cl)ccc34)CC2)c1 | inactive
COCCN1CCCC(CNCc2cn(C)nc2-c2ccc(Oc3ccccc3)cc2)C1 (stereo not given) | inactive
Cc1cc(C)cc(OC(=O)CS(=O)c2ccc(C(F)(F)F)cc2[N+](=O)[O-])c1 (stereo not given) | inactive
Cn1c(=O)n(CCCOc2ccc(Br)cc2)c2ccccc21 | inactive

SMILES | outcome
COc1ccc(-c2nc(CN3CCC(C(=O)NC4CCN(Cc5ccccc5)CC4)CC3)c(C)o2)cc1OC | inactive
O=C(Nc1ccc(F)cc1)c1nc[nH]c1C(=O)Nc1ccccc1[N+](=O)[O-] | inactive
COc1cc(C2c3c(oc4cc(C)c(C)cc4c3=O)C(=O)N2c2cc(C)ccn2)ccc1O (stereo not given) | inactive
CCOC(=O)c1cc(-c2ccc(OC)cc2F)nc2c1c(C)nn2CCC#N | inactive
Cn1cc(CN2CCCC(C(=O)Nc3cccc(-c4cc5ccccc5[nH]4)c3)C2)cn1 (stereo not given) | inactive
CN1CCCC(CC2Oc3ccccc3Sc3ccccc32)C1 (stereo not given) | inactive
O=C(NCCOc1ccccc1Cl)c1ncn[nH]1 | inactive
CCOC(=O)c1c(CN2CCN(C)CC2)n(C)c2cc(Br)c(OC)cc12 | inactive
Cc1cc(C)nc(S/C=C/C(=O)c2ccccc2F)n1 | inactive
COc1ccc(-c2cc3c(=O)n(CC(=O)NCc4ccccc4F)ncn3n2)cc1 | inactive
C/C(=N\Nc1nnc(-c2ccccc2)c(-c2ccccc2)n1)c1cccc([N+](=O)[O-])c1 | inactive
CCOc1ccc(/C=C/c2nc(C#N)c(NCCCN(C)C)o2)cc1 | inactive
Cc1ccc(OCC(O)Cn2c(=N)n(CCN3CCCCC3)c3ccccc32)cc1 (stereo not given) | inactive
COc1c(O)ccc2c1CN1CCc3cc4c(cc3C1C2)OCO4 (stereo not given) | inactive
CCOc1ccc(NC(=O)c2c(NC(=O)CN3CCN(C)CC3)sc3c2CCC3)cc1 | inactive
CN1CCN(c2ccc(NC(=O)c3ccc(-c4cccc([N+](=O)[O-])c4)o3)cc2)CC1 | inactive
CCOC(=O)c1[nH]c2ccccc2c1NC(=O)CC(C)(C)C | inactive
CN1CCN(C(=O)CCN2C(=O)/C(=C\c3ccc(Cl)cc3Cl)SC2=S)CC1 | inactive
Cc1ccc(CN(Cc2cc3cccc(C)c3[nH]c2=O)C(=S)NCCCN(C)C)cc1 | inactive
COc1cc(C(CCN2CCCC(C)C2)c2c(OC)cc(OC)c3c(-c4ccccc4)cc(=O)oc23)cc(OC)c1OC (stereo not given) | inactive
